From PubChem BioAssay (NCATS)
Inconclusive results are not listed. The source made the active and inactive calls. Calls come from the whole dose curve; as a rule, active = well fitted curve in the direction sought with a large enough effect; inconclusive = small, poorly fitted or top-dose-only effect, or another doubt; inactive = no such curve, though single readings can be large; an effect the other way counts as inactive or inconclusive.

biological target: Rap guanine nucleotide exchange factor 4 (Homo sapiens) (UniProt Q8WZA2); assay: Confirmatory qHTS for agonist of cAMP-regulated guanine nucleotide exchange factor 4 (EPAC2) (AID 1645884); details: EPAC2 GEF activity, Rap1B-BODIPY-GDP fluorescence; series mostly up to 154 µM; activation: at the top concentration;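 note: nucleotide exchange releases bodipy-GDP from Rap1 and this lowers its fluorescence; nearly all actives have a fitted effect of over 65% in size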; note: potency is the fitted concentration of half-maximal effect; for activation: % is set by controls: 0 for no effect and ±100 for the full control effect
Sequence (Q8WZA2 whole entry, looked up): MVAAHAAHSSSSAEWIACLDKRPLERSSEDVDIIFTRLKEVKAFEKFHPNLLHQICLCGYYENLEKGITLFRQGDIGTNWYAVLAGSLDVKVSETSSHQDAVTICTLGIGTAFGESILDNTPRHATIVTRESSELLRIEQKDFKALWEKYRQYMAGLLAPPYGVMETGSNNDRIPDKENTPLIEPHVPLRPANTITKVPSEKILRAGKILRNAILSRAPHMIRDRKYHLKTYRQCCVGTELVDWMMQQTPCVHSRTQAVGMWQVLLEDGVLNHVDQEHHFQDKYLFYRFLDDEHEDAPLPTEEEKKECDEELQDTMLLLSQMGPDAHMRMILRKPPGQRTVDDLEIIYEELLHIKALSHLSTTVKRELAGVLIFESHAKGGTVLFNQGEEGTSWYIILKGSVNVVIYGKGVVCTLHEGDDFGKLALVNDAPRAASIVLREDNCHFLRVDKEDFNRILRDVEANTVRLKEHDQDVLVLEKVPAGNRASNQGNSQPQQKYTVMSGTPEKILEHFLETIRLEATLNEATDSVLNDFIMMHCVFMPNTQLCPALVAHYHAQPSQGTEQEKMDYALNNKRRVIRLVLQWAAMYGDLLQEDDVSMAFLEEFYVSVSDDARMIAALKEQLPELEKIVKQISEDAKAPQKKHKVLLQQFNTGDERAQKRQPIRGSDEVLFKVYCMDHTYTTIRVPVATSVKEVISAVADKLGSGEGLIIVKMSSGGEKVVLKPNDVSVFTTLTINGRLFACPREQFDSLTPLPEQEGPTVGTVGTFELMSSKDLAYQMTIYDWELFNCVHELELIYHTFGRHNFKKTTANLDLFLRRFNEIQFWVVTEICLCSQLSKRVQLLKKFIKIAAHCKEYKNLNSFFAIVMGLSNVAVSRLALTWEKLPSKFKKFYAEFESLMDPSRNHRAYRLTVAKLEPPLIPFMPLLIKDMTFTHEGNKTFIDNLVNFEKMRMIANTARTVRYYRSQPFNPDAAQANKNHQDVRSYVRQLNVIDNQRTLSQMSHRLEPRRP

Structure (SMILES)	activation	Potency
CCOC(=O)c1c(C)[nH]c(C)c1C(=O)COC(=O)c1cc(OC)cc(OC)c1	4.44% (inactive)	
C=CC[C@@H](Cc1ccc(F)cc1)C(=O)OC[C@@H]1CCCN1C(=O)[C@@H](CC=C)CC(=O)N(CCO)Cc1ccccc1	-12.8% (inactive)	
COc1ccccc1NS(=O)(=O)c1ccc2ccccc2c1	0% [at 17.1 µM, percent relative to cAMP agonist control] (inactive)	
CN1C(=O)/C(=C2/C=Cc3ccccc3N2CCCS(=O)(=O)O)SC1=S	-29.5% (inactive)	
COc1ccc(CN(C)C(=O)c2ccc(OCC(=O)Nc3cccc(C(F)(F)F)c3)c(OC)c2)c(OC)c1	-14.4% (inactive)	
CCN1/C(=C\c2ccc3ccccc3[n+]2CC)Sc2cc(C)ccc21	0% (inactive)	
O=C(NC1CCCCC1)C(c1ccc(C(F)(F)F)cc1)n1c(=O)c(-c2ccco2)nc2ccccc21 (centres undefined)	-26.9% (inactive)	
COC1/C=C/OC2(C)Oc3c(C)c(O)c4c(O)c(c(/C=N/N5CCN(C)CC5)c(O)c4c3C2=O)NC(=O)/C(C)=C/C=C/C(C)C(O)C(C)C(O)C(C)C(OC(C)=O)C1C (centres undefined)	-5.53% (inactive)	
Cc1nn(C)cc1N1C(=O)c2cccc3c(N)ccc(c23)C1=O		100 µM (active)
CC(C)CCNC(=O)C(CC(C)C)N(Cc1ccc2c(c1)OCO2)C(=O)c1snc(C(N)=O)c1N (centres undefined)	-6.88% (inactive)	
O=C(Nc1ncccc1O)c1c(O)c2ccccc2[nH]c1=O		100 µM (active)
CN(CC(=O)Nc1ccc(F)cc1)C(=O)COc1ccc(C(=O)c2ccccc2)cc1	8.82% (inactive)	
COC(=O)C1CCN(c2nc3ccccc3nc2C(C#N)C(=O)NCCc2ccccc2)CC1 (centres undefined)	-11.8% (inactive)	
COc1ccccc1-c1nc2ccccc2n(CC(C)C)c1=O	0.592% (inactive)	
CCOC(=O)C(C)Sc1ncc(OC)c(Sc2ccc(Cl)cc2)n1 (centres undefined)	0% (inactive)	
CN(N=Nc1ccc([N+](=O)[O-])cc1)c1ccccc1		100 µM (active)
COc1ccc2c(c1)OCC(Cc1ccc(OC)c(OC)c1)C2=O (centres undefined)	5.85% (inactive)	
CCCN(CC(=O)Nc1ccccc1C)C(=O)c1oc2ccc(OCC)cc2c1C	-5.75% (inactive)	
CC1COc2ccccc2N1S(=O)(=O)c1ccc(Cl)cc1 (centres undefined)	-7.88% (inactive)	
CN(CC(=O)Nc1ccccc1Cl)C(=O)c1ccc(-c2cccc(C(F)(F)F)c2)o1	-22.2% (inactive)	
CCCCC[C@H](C)N1C[C@@H](COCc2ccccc2)Oc2cc(N3CC[C@H](N(C)C)C3)ccc2S1(=O)=O	-22.6% (inactive)	
Cc1ccc(S(=O)(=O)N2CCOCC2)cc1NC(=O)COC(=O)CCOc1ccc(C(C)(C)C)cc1	-37.1% (inactive)	

biological target: Rap guanine nucleotide exchange factor 4 (Homo sapiens) (UniProt Q8WZA2); assay: Confirmatory qHTS for antagonist of cAMP-regulated guanine nucleotide exchange factor 4 (EPAC2) (AID 1645885); details: EPAC2 Rap1B-BODIPY-GDP exchange fluorescence, biochemical; series mostly up to 12.7 µM; activity change, negative = inhibition: at the top concentration; note: nearly all actives have a fitted effect of over 25% in size; note: potency is the fitted concentration of half-maximal effect; for activity change, negative = inhibition: % is set by controls: 0 for no effect and ±100 for the full control effect

Structure (SMILES)	outcome	activity change, negative = inhibition	Potency
Cc1ccc(C)c(CN2C(=O)C(O)(c3c[nH]c4ccccc34)c3ccccc32)c1 (centres undefined)	inactive [at 12.7 µM]		
O=c1c2ccccc2c(C=Nc2ccc(O)cc2)c(O)n1-c1nccs1		-30.5% [at 114 µM] (inactive)	
O=C(Cn1c(=O)c2ccccc2n(CC(=O)Nc2ccc(Cl)cc2)c1=O)NCCc1ccccc1		-26% (inactive)	
Cc1csc2nc(-c3cccc(NC(=O)c4cccc(F)c4)c3)cn12		-4.54% (inactive)	
Cc1ccc(C)c(Oc2nc3c(c(=O)n(C)c(=O)n3C)n2Cc2ccccc2)c1		24.5% (inactive)	
Cc1ccc2c(c1)-c1c(cnn1CC(=O)N1CCN(c3cccc(C(F)(F)F)c3)CC1)CO2	inactive [at 12.7 µM]		
O=C(c1ccccc1Cc1ccccc1)N1CCN(S(=O)(=O)c2ccccc2Br)CC1		12.4% [at 114 µM] (inactive)	
Cc1cc[n+](-c2[nH]c(=O)sc2/C=N/N=C(\[O-])c2ccccc2)cc1		-6.13% [at 114 µM] (inactive)	
CCOc1ccccc1C(=O)N1CCc2cc(OC)c(OC)cc2C1COc1ccc(OC)cc1 (centres undefined)		2.21% (inactive)	
Nc1nc(CSc2ccc(Cl)cc2)nc(N2CCCCC2)n1		48.1% [at 114 µM] (inactive)	
O=C1CN(C(=O)c2c(F)cccc2Cl)C(c2ccc(F)cc2)c2cc(Br)ccc2N1 (centres undefined)		0.225% (inactive)	
COc1ccc(Cl)cc1NC(=O)COC(=O)c1cc(NS(=O)(=O)c2cccs2)ccc1O		27.9% [at 114 µM] (inactive)	
COc1ccccc1CN(C)C(=O)C(c1ccccc1)c1ccccc1	inactive		
Clc1ccc(OCCn2c(-c3ccco3)nc3ccccc32)cc1		21.4% [at 114 µM] (inactive)	
O=c1[nH]c(Nc2ccc(F)cc2)cc2ccccc12		-28.2% [at 114 µM] (inactive)	
N#CC(C#N)=C1C=C2C=C(N3CCOCC3)CCC2CC1 (centres undefined)			37.9 µM (active)
Cc1nn(-c2ccccc2)c2nc(N)c(C#N)c(-c3ccc(O)c(O)c3)c12		70.1% [at 114 µM] (inactive)	
Cc1cccc(C)c1Nc1c(-c2ccc(Cl)s2)nc2ncccn12		59.8% (inactive)	

biological target: Rap guanine nucleotide exchange factor 3 (Homo sapiens) (UniProt O95398); assay: Counterscreen qHTS for antagonist of cAMP-regulated guanine nucleotide exchange factor 3 (EPAC1) (AID 1645888); details: Rap1B-BODIPY-GDP nucleotide exchange, fluorescence; series mostly up to 154 µM; activity change, negative = inhibition: at the top concentration;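 note: fluorescence loss as bound BODIPY-GDP is released from Rap1B; % of control where 0% means no effect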
Sequence (O95398 whole entry, looked up): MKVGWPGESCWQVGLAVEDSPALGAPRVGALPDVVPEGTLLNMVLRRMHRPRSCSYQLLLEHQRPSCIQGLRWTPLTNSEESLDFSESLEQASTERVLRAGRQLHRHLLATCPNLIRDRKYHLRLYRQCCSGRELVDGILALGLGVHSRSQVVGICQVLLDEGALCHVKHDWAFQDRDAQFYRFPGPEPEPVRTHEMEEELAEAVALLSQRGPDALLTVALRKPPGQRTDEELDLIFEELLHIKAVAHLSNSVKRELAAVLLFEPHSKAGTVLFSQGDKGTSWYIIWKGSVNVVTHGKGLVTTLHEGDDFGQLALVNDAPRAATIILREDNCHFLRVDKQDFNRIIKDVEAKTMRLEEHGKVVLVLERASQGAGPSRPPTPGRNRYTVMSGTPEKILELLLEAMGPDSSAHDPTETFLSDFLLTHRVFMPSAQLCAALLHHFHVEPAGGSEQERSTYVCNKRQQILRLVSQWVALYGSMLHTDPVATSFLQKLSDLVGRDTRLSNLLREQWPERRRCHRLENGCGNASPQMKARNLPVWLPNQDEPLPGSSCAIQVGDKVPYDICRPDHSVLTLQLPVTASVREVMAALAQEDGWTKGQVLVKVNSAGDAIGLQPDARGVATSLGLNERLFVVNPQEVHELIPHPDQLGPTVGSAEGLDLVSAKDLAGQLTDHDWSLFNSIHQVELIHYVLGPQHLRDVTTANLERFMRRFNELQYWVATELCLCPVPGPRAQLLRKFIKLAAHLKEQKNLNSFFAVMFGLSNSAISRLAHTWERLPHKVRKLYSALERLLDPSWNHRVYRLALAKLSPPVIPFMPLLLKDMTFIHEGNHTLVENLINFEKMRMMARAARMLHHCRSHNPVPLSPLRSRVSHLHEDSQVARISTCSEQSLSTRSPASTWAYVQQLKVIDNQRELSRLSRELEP
Summary of the method: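 Rap1B–BODIPY-GDP (250 nM) with 50 uM GDP; compounds pin-transferred to 9.74 nM–152 uM final (activator) or from 7.32 nM upwards (inhibitor). Fluorescence Ex/Em 480/540 nm read at 5 and 30 min, then after adding cAMP or buffer, at room temperature.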

Structure (SMILES)	activity change, negative = inhibition
O=C(Cn1c(=O)c2ccccc2n(CC(=O)Nc2ccc(Cl)cc2)c1=O)NCCc1ccccc1	-8.91% (inactive)
Cc1csc2nc(-c3cccc(NC(=O)c4cccc(F)c4)c3)cn12	-15.4% (inactive)
Cc1ccc(C)c(Oc2nc3c(c(=O)n(C)c(=O)n3C)n2Cc2ccccc2)c1	15.9% (inactive)
Cc1ccc2c(c1)-c1c(cnn1CC(=O)N1CCN(c3cccc(C(F)(F)F)c3)CC1)CO2	-7.84% (inactive)
O=C(c1ccccc1Cc1ccccc1)N1CCN(S(=O)(=O)c2ccccc2Br)CC1	-16.8% (inactive)
CCOc1ccccc1C(=O)N1CCc2cc(OC)c(OC)cc2C1COc1ccc(OC)cc1 (centres undefined)	14.6% (inactive)
Nc1nc(CSc2ccc(Cl)cc2)nc(N2CCCCC2)n1	1.73% (inactive)
COc1ccc(Cl)cc1NC(=O)COC(=O)c1cc(NS(=O)(=O)c2cccs2)ccc1O	13.7% (inactive)
COc1ccccc1CN(C)C(=O)C(c1ccccc1)c1ccccc1	9.06% (inactive)
Clc1ccc(OCCn2c(-c3ccco3)nc3ccccc32)cc1	3.69% (inactive)
O=c1[nH]c(Nc2ccc(F)cc2)cc2ccccc12	-8.73% (inactive)
N#CC(C#N)=C1C=C2C=C(N3CCOCC3)CCC2CC1 (centres undefined)	131% (inactive)
Cc1nn(-c2ccccc2)c2nc(N)c(C#N)c(-c3ccc(O)c(O)c3)c12	-3.81% (inactive)
Cc1cccc(C)c1Nc1c(-c2ccc(Cl)s2)nc2ncccn12	-6.74% (inactive)
